tested on: LXRa homodimer (NR concentration 270 nM); experiment: PBM binding z-score (relative to random genomic background probes); higher = stronger binding; sequences stand for … in GC…GCGATTGACAGCGTAGAATGAAGG
Summary of the method: (§1)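 Binding z-scores were set against random background probes. The data came from custom Agilent 4×180K protein-binding microarrays carrying double-stranded probes with 34-nt variable regions, incubated 1 h with ligand-free nuclear receptor dimers. Partner-specific antibodies detected binding, and scanned fluorescence was regression-normalized.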

| Sequence | PBM binding z-score |
| --- | --- |
| ACTAGCAGGCCAAGGGGCACTCAAGATTAGTCCG | -0.413 |
| GCTGCTAGGTCAACTGATGCTCAGCTAAAGCTCG | -0.106 |
| TCTACTAGGTCAACGATGGTCAGCTAATCTGCTA | 0.626 |
| AGAACGAGGGCAATGAGGTGATAGCACGGGTGGC | -0.43 |
| ACTATTACTTGAGACGAGGGCAACCGATAGGTTG | 0.422 |
| GGAACGTGGGCATTCGAGTTGATAGCATGGCGAT | -0.683 |
| CGAACGAGGGCATGAGTTGATAGCGAATGCCGAT | -0.522 |
| AGTCCAAGTTCATCTAGGTAACGTAAGATATGCT | 1.19 |
| GCTAGTTGGTCAGTATAAGGTCACACACCGGTCG | 3.48 |
| TCGAGTAGGTAAGGGGCATTCAGAATGGCGTCGA | -0.436 |
| GCTAGCAGGACATTTGGGTCACTCAATGACGGGC | -0.248 |
| TAACCAAGGTGAAGGTCGTTGATCCCTCTGTAGA | 0.0328 |
| TAGCCTAGGTCAGATCGGGCCAATATACGCTATA | 0.0992 |
| ATCTCTAGGTAAAGATAGTACAGTGAATGCAAAT | 0.357 |
| CAAACTAGGTGAAAGGTCAAAGTCGAGCCAACCA | 4.36 |
| CCTCGCAGGACAACAGGAGGTCAGAGCTGCCAGA | 1.92 |
| ACTAGCAGGCCAAGTTTTGGTCACTCAAACAAAG | -0.274 |
| ACTAGCAGGCCAAGGGTCGCTCAAGATTAGTCCG | -0.567 |

tested on: LXRb:RXRa (NR concentration 270 nM, RXRa partner concentration 90 nM); experiment: as above
Summary of the method: as §1

| Sequence | PBM binding z-score |
| --- | --- |
| TTACCAAGGTGAAGGTCGTTGACCCCTCTGTAGA | 4.5 |
| TAGCCTAGGTCAGACCGGGCCAGTATACGCTATA | 0.609 |
| CCTTACGGGTCAAGATTATAGCACGGGTGGTACG | 2.76 |
| CGAACTAGGTCACGAAAGGTCAAAGTCGAATGAC | 7.24 |
| ATCTCTAGGTAAAGTTAGTTCAGTGAATGCAAAT | 0.747 |
| AATACAGGGTCATCCTAGGCCAGAGTACGCACAG | 5.25 |
| TCTATTAGTTGAGTAGGGCAACCGAAACAGCGGA | 0.0431 |
| TTTAGCAGGCCAGAGGGTCACTCAAGAGGTACGG | 1.09 |
| TCATATAGGTAAATCCTAGGTGAAAGTCCGATCT | 0.537 |
| CCTTACGGGTCACTCCAGGTAATAGCATCGGAGT | 3.31 |
| CCTTACGGGTCACTGACAAGTTATAGCATTTGGA | 3.2 |
| CCTACTGGACCAAAAAGGTCATTGATGCCGATAA | 4.55 |
| CGTCCAAGGTCAATGCTATGTCAGTGAAAGCATT | 3.67 |
| CCGACTGGGGCAGAAAGGCTACCATACCATCCGG | -0.869 |
| CGAACGAGGGCATGATTTGATAGCAAATGCCGAT | -0.0288 |
| CGTCCAAGGTTAGAGAGGTCAGTGAATGCCGAGT | 2.48 |
| GCGACTGGGGCAAAGCAGGTTAACATAAGGTTGG | 0.261 |
| CCTACTGGGCCATTCAGAGGTCATTTATCATATG | 4.14 |
| AGTCAAAGTTCACTAGGTAACGTAAGATTCAGCT | 3.17 |
| TGTCACAGTTCAAAGGTAACGTAAGTATCCACAC | 2.87 |

| Sequence | PBM binding z-score |
| --- | --- |
| TCTAGATGGTCACGGAGGTCACACACGACGGGTA | 3.49 |
| ATCTCTAGGTAACCAAGTTAAGTGAATGCCGAAC | 0.412 |
| ACTAGCAGGCCAAGGGGCACTCAAGATTAGTCCG | 0.0457 |
| GCTGCTAGGTCAACTGATGCTCAGCTAAAGCTCG | 1.88 |
| TCTACTAGGTCAACGATGGTCAGCTAATCTGCTA | 2.29 |
| AGAACGAGGGCAATGAGGTGATAGCACGGGTGGC | -0.215 |
| ACTATTACTTGAGACGAGGGCAACCGATAGGTTG | 0.481 |
| GGAACGTGGGCATTCGAGTTGATAGCATGGCGAT | -1.02 |
| CGAACGAGGGCATGAGTTGATAGCGAATGCCGAT | -0.0069 |
| AGTCCAAGTTCATCTAGGTAACGTAAGATATGCT | 1.62 |
| GCTAGTTGGTCAGTATAAGGTCACACACCGGTCG | 2.64 |
| TCGAGTAGGTAAGGGGCATTCAGAATGGCGTCGA | 0.42 |
| GCTAGCAGGACATTTGGGTCACTCAATGACGGGC | -0.0431 |
| TAACCAAGGTGAAGGTCGTTGATCCCTCTGTAGA | 1.66 |
| TAGCCTAGGTCAGATCGGGCCAATATACGCTATA | 1.22 |
| ATCTCTAGGTAAAGATAGTACAGTGAATGCAAAT | 0.211 |
| CAAACTAGGTGAAAGGTCAAAGTCGAGCCAACCA | 6.08 |
| CCTCGCAGGACAACAGGAGGTCAGAGCTGCCAGA | 1.05 |
| ACTAGCAGGCCAAGTTTTGGTCACTCAAACAAAG | -0.34 |
| ACTAGCAGGCCAAGGGTCGCTCAAGATTAGTCCG | 0.0881 |

tested on: LXRb homodimer (NR concentration 270 nM); experiment: as above
Summary of the method: as §1

| Sequence | PBM binding z-score |
| --- | --- |
| TTACCAAGGTGAAGGTCGTTGACCCCTCTGTAGA | -0.739 |
| TAGCCTAGGTCAGACCGGGCCAGTATACGCTATA | -0.719 |
| CCTTACGGGTCAAGATTATAGCACGGGTGGTACG | 0.37 |
| CGAACTAGGTCACGAAAGGTCAAAGTCGAATGAC | 2.38 |
| ATCTCTAGGTAAAGTTAGTTCAGTGAATGCAAAT | 0.893 |
| AATACAGGGTCATCCTAGGCCAGAGTACGCACAG | 1.72 |
| TCTATTAGTTGAGTAGGGCAACCGAAACAGCGGA | 0.0555 |
| TTTAGCAGGCCAGAGGGTCACTCAAGAGGTACGG | -0.78 |
| TCATATAGGTAAATCCTAGGTGAAAGTCCGATCT | -0.0667 |
| CCTTACGGGTCACTCCAGGTAATAGCATCGGAGT | 0.11 |
| CCTTACGGGTCACTGACAAGTTATAGCATTTGGA | 0.134 |
| CCTACTGGACCAAAAAGGTCATTGATGCCGATAA | 1.28 |
| CGTCCAAGGTCAATGCTATGTCAGTGAAAGCATT | 0.692 |
| CCGACTGGGGCAGAAAGGCTACCATACCATCCGG | -1.41 |
| CGAACGAGGGCATGATTTGATAGCAAATGCCGAT | -0.66 |
| CGTCCAAGGTTAGAGAGGTCAGTGAATGCCGAGT | -0.312 |
| GCGACTGGGGCAAAGCAGGTTAACATAAGGTTGG | -1.01 |
| CCTACTGGGCCATTCAGAGGTCATTTATCATATG | 1.15 |
| AGTCAAAGTTCACTAGGTAACGTAAGATTCAGCT | 1.11 |
| TGTCACAGTTCAAAGGTAACGTAAGTATCCACAC | 0.361 |

| Sequence | PBM binding z-score |
| --- | --- |
| TCTAGATGGTCACGGAGGTCACACACGACGGGTA | 0.481 |
| ATCTCTAGGTAACCAAGTTAAGTGAATGCCGAAC | 0.551 |
| ACTAGCAGGCCAAGGGGCACTCAAGATTAGTCCG | -0.63 |
| GCTGCTAGGTCAACTGATGCTCAGCTAAAGCTCG | -0.349 |
| TCTACTAGGTCAACGATGGTCAGCTAATCTGCTA | 0.75 |
| AGAACGAGGGCAATGAGGTGATAGCACGGGTGGC | -0.118 |
| ACTATTACTTGAGACGAGGGCAACCGATAGGTTG | 1.02 |
| GGAACGTGGGCATTCGAGTTGATAGCATGGCGAT | -1.01 |
| CGAACGAGGGCATGAGTTGATAGCGAATGCCGAT | -0.724 |
| AGTCCAAGTTCATCTAGGTAACGTAAGATATGCT | 0.287 |
| GCTAGTTGGTCAGTATAAGGTCACACACCGGTCG | 0.601 |
| TCGAGTAGGTAAGGGGCATTCAGAATGGCGTCGA | -0.693 |
| GCTAGCAGGACATTTGGGTCACTCAATGACGGGC | -0.72 |
| TAACCAAGGTGAAGGTCGTTGATCCCTCTGTAGA | -0.394 |
| TAGCCTAGGTCAGATCGGGCCAATATACGCTATA | 0.0531 |
| ATCTCTAGGTAAAGATAGTACAGTGAATGCAAAT | 0.424 |
| CAAACTAGGTGAAAGGTCAAAGTCGAGCCAACCA | 2.26 |
| CCTCGCAGGACAACAGGAGGTCAGAGCTGCCAGA | -0.469 |
| ACTAGCAGGCCAAGTTTTGGTCACTCAAACAAAG | -0.558 |
| ACTAGCAGGCCAAGGGTCGCTCAAGATTAGTCCG | -0.965 |

From the supplement of paper PMC6555819
